In PubChem BioAssay AID1159580 (chemical genetic matrix, 2015):
About 2,000 (36%) of roughly 5,500 compounds were called active. About 18% were inconclusive and are not listed. Rule as the data show it: active = normalized growth mostly below about 0.91 (no sharp cut-off); inconclusive = no clear call, values can overlap the other calls; inactive = mostly above about 0.92. The list shows a part of the results.

Assay: chemical genetic growth profiling, strain panel (AID 1159580);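 also: tested at 20 µM; growth read once vehicle control cultures reached saturation at 30 °C; 1 = growth at the plate median or of vehicle wells; lower values mean less growth of the strain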
Settings: growth OD

Measured: normalized growth

O=C1c2ccccc2C(=O)c2c1ccc(O)c2O
inactive: S. cerevisiae deletion strains, locus YKL009W, strain mrt4, active compounds read low 0.907 | S. cerevisiae deletion strains, locus YOL012C, strain htz1 0.219
active: S. cerevisiae deletion strains, locus YJL187C, strain SWE1, active compounds read low 0.524 | S. cerevisiae deletion strains, locus YJR066W, strain TOR1, active compounds read low 0.565 | S. cerevisiae deletion strains, locus YKL068W, active compounds read low 0.854 | S. cerevisiae deletion strains, locus YKL085W, strain MDH1 (second series), active compounds read low 0.868 | S. cerevisiae deletion strains, locus YKL085W, strain MDH1, active compounds read low 0.868 | S. cerevisiae deletion strains, locus YKL160W, strain elf1, active compounds read low 0.568 | S. cerevisiae deletion strains, locus YKL190W, strain CNB1, active compounds read low 0.286 | S. cerevisiae deletion strains, locus YKR001C, strain vps1, active compounds read low 0.26 | S. cerevisiae deletion strains, locus YKR026C, strain gcn3, active compounds read low 0.744 | S. cerevisiae deletion strains, locus YKR091W, strain srl3, active compounds read low 0.714 | S. cerevisiae deletion strains, locus YLL001W, strain dnm1, active compounds read low 0.492 | S. cerevisiae deletion strains, locus YLL026W, active compounds read low 0.576 | S. cerevisiae deletion strains, locus YLL041C, strain sdh2, active compounds read low 0.733 | S. cerevisiae deletion strains, locus YLR027C, strain aat2, active compounds read low 0.578 | S. cerevisiae deletion strains, locus YLR039C, strain RIC1, active compounds read low 0.149 | S. cerevisiae deletion strains, locus YLR058C, strain SHM2, active compounds read low 0.203 | S. cerevisiae deletion strains, locus YLR102C, strain apc9, active compounds read low 0.516 | S. cerevisiae deletion strains, locus YLR113W, strain HOG1, active compounds read low 0.56 | S. cerevisiae deletion strains, locus YLR221C, strain rsa3, active compounds read low 0.538 | S. cerevisiae deletion strains, locus YLR258W, strain gsy2, active compounds read low 0.58 | S. cerevisiae deletion strains, locus YLR262C, strain YPT6 (second series), active compounds read low 0.201 | S. cerevisiae deletion strains, locus YLR268W, strain sec22, active compounds read low 0.194 | S. cerevisiae deletion strains, locus YLR320W, strain mms22, active compounds read low 0.374 | S. cerevisiae deletion strains, locus YLR342W, strain FKS1, active compounds read low 0.453 | S. cerevisiae deletion strains, locus YLR357W, strain rsc2, active compounds read low 0.579 | S. cerevisiae deletion strains, locus YLR370C, strain arc18, active compounds read low 0.539 | S. cerevisiae deletion strains, locus YLR371W, strain rom2, active compounds read low 0.316 | S. cerevisiae deletion strains, locus YLR384C, strain iki3, active compounds read low 0.574 | S. cerevisiae deletion strains, locus YLR418C, strain cdc73, active compounds read low 0.225 | S. cerevisiae deletion strains, locus YML016C, strain PPZ1, active compounds read low 0.195 | S. cerevisiae deletion strains, locus YML032C, strain rad52, active compounds read low 0.487 | S. cerevisiae deletion strains, locus YML120C, strain ndi1, active compounds read low 0.602 | S. cerevisiae deletion strains, locus YML124C, strain tub3, active compounds read low 0.547 | S. cerevisiae deletion strains, locus YMR058W, strain fet3, active compounds read low 0.444 | S. cerevisiae deletion strains, locus YMR078C, strain ctf18, active compounds read low 0.455 | S. cerevisiae deletion strains, locus YMR125W, strain sto1, active compounds read low 0.773 | S. cerevisiae deletion strains, locus YMR129W, active compounds read low 0.69 | S. cerevisiae deletion strains, locus YMR205C, strain PFK2, active compounds read low 0.423 | S. cerevisiae deletion strains, locus YMR223W, strain ubp8, active compounds read low 0.408 | S. cerevisiae deletion strains, locus YMR231W, strain pep5, active compounds read low 0.641 | S. cerevisiae deletion strains, locus YMR263W, strain SAP30, active compounds read low 0.295 | S. cerevisiae deletion strains, locus YMR307W, strain GAS1, active compounds read low 0.167 | S. cerevisiae deletion strains, locus YNL067W, strain RPL9B, active compounds read low 0.324 | S. cerevisiae deletion strains, locus YNL071W, strain lat1, active compounds read low 0.386 | S. cerevisiae deletion strains, locus YNL128W, strain TEP1, active compounds read low 0.216 | S. cerevisiae deletion strains, locus YNL153C, strain GIM3, active compounds read low 0.28 | S. cerevisiae deletion strains, locus YNL183C, strain NPR1, active compounds read low 0.596 | S. cerevisiae deletion strains, locus YNL209W, strain ssb2, active compounds read low 0.265 | S. cerevisiae deletion strains, locus YNL233W, strain BNI4, active compounds read low 0.246 | S. cerevisiae deletion strains, locus YNL248C, strain rpa49, active compounds read low 0.458 | S. cerevisiae deletion strains, locus YNL250W, strain rad50, active compounds read low 0.895 | S. cerevisiae deletion strains, locus YNL271C, strain bni1, active compounds read low 0.828 | S. cerevisiae deletion strains, locus YNL298W, strain CLA4, active compounds read low 0.775 | S. cerevisiae deletion strains, locus YNL307C, strain MCK1, active compounds read low 0.188 | S. cerevisiae deletion strains, locus YNL322C, strain KRE1 (second series), active compounds read low 0.726 | S. cerevisiae deletion strains, locus YNR049C, strain mso1, active compounds read low 0.659 | S. cerevisiae deletion strains, locus YNR052C, strain pop2, active compounds read low 0.218 | S. cerevisiae deletion strains, locus YOL147C, strain pex11, active compounds read low 0.362 | S. cerevisiae deletion strains, locus YOR001W, strain rrp6, active compounds read low 0.608 | S. cerevisiae deletion strains, locus YOR061W, strain CKA2, active compounds read low 0.237 | S. cerevisiae deletion strains, locus YOR069W, strain VPS5, active compounds read low 0.314 | S. cerevisiae deletion strains, locus YOR070C, strain gyp1, active compounds read low 0.496 | S. cerevisiae deletion strains, locus YOR080W, strain dia2, active compounds read low 0.638 | S. cerevisiae deletion strains, locus YOR083W, strain WHI5, active compounds read low 0.475 | S. cerevisiae deletion strains, locus YOR106W, strain vam3, active compounds read low 0.302 | S. cerevisiae deletion strains, locus YOR136W, strain idh2, active compounds read low 0.433 | S. cerevisiae deletion strains, locus YOR144C, strain elg1, active compounds read low 0.561 | S. cerevisiae deletion strains, locus YOR184W, strain ser1, active compounds read low 0.209 | S. cerevisiae deletion strains, locus YOR231W, strain MKK1, active compounds read low 0.707 | S. cerevisiae deletion strains, locus YOR265W, strain rbl2, active compounds read low 0.503 | S. cerevisiae deletion strains, locus YOR270C, strain vph1, active compounds read low 0.278 | S. cerevisiae deletion strains, locus YOR290C, strain snf2, active compounds read low 0.41 | S. cerevisiae deletion strains, locus YOR316C, strain cot1, active compounds read low 0.474 | S. cerevisiae deletion strains, locus YPL051W, strain arl3, active compounds read low 0.295 | S. cerevisiae deletion strains, locus YPL078C, strain atp4, active compounds read low 0.471 | S. cerevisiae deletion strains, locus YPL106C, strain sse1, active compounds read low 0.502 | S. cerevisiae deletion strains, locus YPL240C, strain hsp82, active compounds read low 0.613 | S. cerevisiae deletion strains, locus YPL256C, strain CLN2, active compounds read low 0.749 | S. cerevisiae deletion strains, locus YPR119W, strain clb2, active compounds read low 0.558 | S. cerevisiae deletion strains, locus YPR141C, strain kar3, active compounds read low 0.854 | S. cerevisiae deletion strains, locus YPR163C, strain tif3, active compounds read low 0.214 | S. cerevisiae deletion strains, locus YPR167C, strain met16, active compounds read low 0.377 | S. cerevisiae deletion strains, strain wtn01, active compounds read low 0.295 | S. cerevisiae strains, strain wild type, active compounds read low 0.166
